Growth data for 18 compounds are collected here from PubChem BioAssay (NCI).

Holding throughout (assay): NCI-60 one-dose screen, 48 h (100 = growth as untreated, 0 = no growth, -100 = all killed)
Conditions in all cases: 10 µM unless noted

Test [1] relates to NCI-H226 lung.
In test [2] the test system is NCI-H322M lung.
Test [3] concerns HOP-62 NSCLC.
Test [4] concerns NCI-H460 lung.
In test [5] the test system is HOP-92 NSCLC.
The subject of test [6] is NCI-H522 lung.
Test [7] concerns A549/ATCC NSCLC.
Test [8] concerns 786-0 renal.
For test [9], the system named is COLO 205 colon.

About 83,000 compounds went through this panel and 20% of them were active in at least one assay; those are over-represented in the sample as a whole.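 A percent growth of 40 corresponds to 60% growth inhibition; 0 means no net growth; -100 means all cells died. Active threshold: below 10.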 A number with no mark means an inactive call. Active and inactive are the calls of the source.

Turning to `CC(=O)c1ccc(Nc2nccc(-c3ccc4ccccc4c3)n2)cc1`, the growth is 57.1% in test [1]; 97.8% in test [2]; 102% in test [3]; 98.4% in test [4]; 97.5% in test [5]; 45.6% in [6]. For the same compound, the values for the growth in [7], in [8] and in test [9] were 89.1%, 96.9% and 105%, respectively.
For the compound `Cc1cccc2c1C[C@@]1(C2=O)C(c2ccc(C(C)(C)C)cc2)=NOS1=O` (stereo partly specified), the growth in [1] was 80.7%; in [2], 92.2%; in test [3], 90%; in [4], 92.2%; in test [5], 74.3%; in [6], 90.8%. Besides, the growth was 90.3% in test [7] and 99.7% in [8].
As to `Cc1ccc2nc(-c3ccc(C(=O)NNC(=S)Nc4ccccc4)cc3)[nH]c2c1`, the growth in test [1] is 92.7%; in test [2], 99.7%; in test [3] it was 95.3%; in [4] it was 94.4%; in test [5], 99.8%; in [6] it was 95%. For the same compound, the values for the growth in test [7], in [8] and in test [9] were 101%, 94.8% and 119%, respectively.
For `COc1ccc(-c2nc(-c3cn(C)c4ncccc34)cs2)cc1`, the growth was 2.9% [100 µM] (active) in test [1]; 1.44% [100 µM] (active) in [2]; -49.5% [100 µM] (active) in [3]; -43% [100 µM] (active) in test [4]; -40.4% [100 µM] (active) in test [5]; 20.1% [100 µM] in test [6]. The growth in test [7] was 12.4% [100 µM]; in test [8] it was -30.9% [100 µM] (active); in test [9], -49.8% [100 µM] (active).
`C=C1C(=O)O[C@H]2[C@H]1CC/C(COC(=O)CSCSCC(=O)OC/C1=C/CC[C@@]3(C)O[C@H]3[C@H]3OC(=O)C(=C)[C@@H]3CC1)=C\CC[C@@]1(C)O[C@@H]21`: the growth in [1] was -7.99% (active); in [2], 79.1%; in [3], 82.7%; in test [4], 13.6%; in [5], -13.3% (active); in test [6], -77.8% (active). The growth in [7] is 72.1%; in [8] it was -6.8% (active); in [9], -65.5% (active).
Regarding `O=C(c1c[nH]c2ccccc12)c1n[nH]c(=S)n1-c1cccc(Br)c1`, the growth in [1] was 83.1%; in test [2], 77.7%; in test [3] it was 81.7%; in [4] it was 75%; in test [5] it was 84.2%; in test [6], 80%. For the same compound, the growth in test [7] is 86.5%; in [8] it was 103%; in test [9], 99%.
`Cc1ccc(S(=O)(=O)c2nc(-c3ccccc3)oc2Sc2nc3ccccc3s2)cc1`: the growth in test [1] was 48.6%; in [2], 94%; in test [3], 97.1%; in test [4], 68.1%; in test [5], 73.9%; in test [6], 54.1%. Also, the growth in test [7] was 101%; in test [8] it was 35.3%; in [9] it was 102%.
As for `Cc1ccc(C)c(/C=C2\CN(C(=O)OC(C)(C)C)C/C(=C\c3cc(C)ccc3C)C2=O)c1`, the growth in [1] was 89%; in test [2], 93.9%; in test [3], 93.4%; in test [4], 45.3%; in test [5] it was 91.3%; in test [6] it was 46.1%. Besides, the growth in test [7] was 80.5%; in test [8] it was 74.5%; in test [9], 30.9%.
On to `O=C1Nc2ccccc2/C1=C/c1cccn1C(=O)c1ccc(Cl)s1`, for which the growth in test [1] is 61.7%; in test [2], 50.4%; in test [3] it was 52.3%; in test [4], 75.7%; in test [5], 70.2%; in test [6], 37.8%. In addition, the figures for the growth in test [7], in [8] and in test [9] were 23.4%, 85.3% and 68%, respectively.
With `COc1ccc(C[n+]2c3ccccc3n3c4ccc(N)cc4ccc32)c(OC)c1OC`, the growth is 61.4% in test [1]; 102% in [2]; 52.9% in test [3]; 73.6% in test [4]; -0.227% (active) in test [5]; 11% in test [6]. Further, the growth in test [7] is 63%; in [8], 75.9%; in test [9], 15.5%.
Regarding `Cc1cccc(-c2nc(Nc3ccc4ncsc4c3)c3ccccc3n2)n1`, the growth is 84.9% in [1]; 93.5% in [2]; 80.2% in test [3]; 36.1% in [4]; 110% in test [5]; 56% in test [6]. For the same compound, the results for the growth in [7], in test [8] and in test [9] were 34.5%, 87.7% and 12.8%, respectively.
Consider `Nc1[nH]c(=S)nc2oc(-c3ccccc3)c(-c3ccccc3)c12`, for which the growth was 107% in test [1]; 105% in test [2]; 86.6% in test [3]; 113% in test [4]; 102% in test [5]; 94.8% in test [6]. In addition, the growth in [7] was 98.1%; in test [8] it was 103%; in test [9], 121%.
On to `CN1CCN(Cc2ccc(NC(=O)c3cncc(C#Cc4cnc(N)c5ncccc45)c3)cc2C(F)(F)F)CC1`, for which the growth was 7.14% (active) in test [1]; 25.1% in [2]; -5.02% (active) in test [3]; -35.5% (active) in [4]; 7.16% (active) in test [5]; 9.75% (active) in test [6]. For the same compound, the values for the growth in test [7], in test [8] and in [9] were 10.6%, -82.3% (active) and -55.2% (active), respectively.
With `CCN1C(=O)N(CC)C2C1NN=c1s/c(=C\c3ccc[nH]3)c(=O)n12` (stereo unspecified), the growth was 68% in [1]; 36.5% in [2]; 25.9% in [3]; 4.38% (active) in test [4]; 54.2% in [5]; -15.6% (active) in test [6]. The growth in test [7] was 7.44% (active); in [8] it was 31%; in test [9], 4.65% (active).
As for `COc1cccc(/C=C/C(=O)c2cccc(Nc3nc(Nc4ccccc4)nc(Nc4ccccc4)n3)c2)c1`, the growth in test [1] was 94.2%; in [2] it was 86.6%; in [3] it was 79.2%; in test [4], 91.9%; in [5], 17.7%; in test [6] it was 85.6%. Further, the growth in test [7] is 68.5%; in [8], 89%; in test [9] it was 87.5%.
In the case of `CC/C=C\C[C@H](O)C/C=C1/C(=O)C=C[C@@H]1C/C=C\CCCC(=O)O`, the growth in [1] was 83.1%; in test [2] it was 85.6%; in test [3], 96.9%; in test [4], 64.8%; in [5], 75.2%; in test [6] it was -10.7% (active). The results for the growth in test [7], in [8] and in test [9] were 75.9%, 68.5% and 65.4%, respectively.
As for `COc1ccc(/C=C2\CN(C(=O)C(Cl)Cl)C/C(=C\c3ccc(OC)cc3)C2=O)cc1`, the growth in test [1] is 61.3%; in test [2], 4.8% (active); in test [3] it was 40.5%; in [4], -34.5% (active); in test [5], -3.88% (active); in [6], 14.9%. Also, the growth in [7] is 4.79% (active); in [8] it was -48.4% (active); in test [9], -34.2% (active).
For the compound `COc1cc2nc3sc(C(=O)Nc4ccc(C(=O)OC(C)C)cc4)c(C(=O)Nc4ccc(Cl)cc4C)n3c(=O)c2cc1OC`, the growth was 103% in test [1]; 68.5% in test [2]; 67.2% in [3]; 22.7% in test [4]; 32.5% in test [5]; 98.7% in test [6]. The growth in [7] was 52%; in test [8] it was 53.6%; in test [9] it was 45.8%.
